Here are results for 75 compounds from PubChem BioAssay AID1851 (National Center for Advancing Translational Sciences (NCATS), 2009).

Values joined by “and” are separate entries in the source; they are usually repeats but may differ in a detail not shown here. Equal values may be shown once. The campaign covered roughly 16,000 compounds. About 5,800 (36%) were called active. Another 23% or so got no clear call; they are omitted. This is one part of the list. Values without a mark were called inactive. Calls follow the shape of the dose curve; as a rule, active = well fitted curve in the direction sought with a large enough effect; inconclusive = small, poorly fitted or top-dose-only effect, or effect the other way; inactive = no such curve, though single readings can be large or run the other way. Peptide text beside a SMILES is read from it. * marks the point of attachment. PhAc = O=C(Cc1ccccc1)*; OBn = c1ccc(CO*)cc1
% is scaled to controls: 0 for no effect and ±100 for the full control effect.

The assay deals with Cytochrome P450 2C19 (Homo sapiens) (UniProt P33261). The assay can be described thus: Cytochrome panel assay with activity outcomes. The note with it: recombinant CYP, pro-luciferin dealkylation, luminescence, p450-cyp2c19; series mostly up to 57.1 µM.
Chain of Cytochrome P450 2C19 (Homo sapiens) (P33261 whole entry, looked up): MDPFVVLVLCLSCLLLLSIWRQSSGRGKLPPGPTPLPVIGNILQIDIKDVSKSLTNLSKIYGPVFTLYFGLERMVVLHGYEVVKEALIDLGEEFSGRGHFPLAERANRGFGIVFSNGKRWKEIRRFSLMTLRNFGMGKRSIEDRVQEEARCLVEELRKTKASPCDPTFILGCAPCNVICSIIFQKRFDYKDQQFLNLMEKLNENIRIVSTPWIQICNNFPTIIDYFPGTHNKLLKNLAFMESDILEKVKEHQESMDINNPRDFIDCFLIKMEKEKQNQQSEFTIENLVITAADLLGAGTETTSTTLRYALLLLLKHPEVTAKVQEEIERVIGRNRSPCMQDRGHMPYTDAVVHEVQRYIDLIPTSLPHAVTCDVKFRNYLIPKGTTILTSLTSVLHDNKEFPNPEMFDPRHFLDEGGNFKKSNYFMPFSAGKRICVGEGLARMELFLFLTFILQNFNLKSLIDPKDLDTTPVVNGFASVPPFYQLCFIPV
What is called AC50 is the concentration giving half of the maximal activity seen. For `CCCCCCCCCCCCCCC/C=C\[C@H](O)[C@@H](NC(=O)CCCCCCCCCCCCC)OC` (tested in a mixture with another compound), the AC50 result was “inactive”.

With `CC(=O)OC[C@@H]1O[C@H](C/C=N\O[C@@H](C)c2cn([C@H](CO)Cc3ccccc3)nn2)C=C[C@@H]1OC(C)=O`, the activity, negative = inhibition was 25.9% [at 11.4 µM] and 17.9% [at 11.4 µM].

Turning to `COc1ccc(C(=O)NCC(=O)OCc2cccc(Br)c2)cc1`, the AC50 was 3.55 µM (active).

Take `CCc1c(O)nc2sc3ccccc3n2c1=O`: the AC50 entry was “inactive”.

For `O=C(O)CNc1ccc(C(=O)O)cc1`, the activity, negative = inhibition was 21.5% [at 11.4 µM].

Regarding `O=C(C/C=N/OCc1ccc(Cl)cc1Cl)c1ccc(Cl)cc1`, the concentration at half-maximal activity (AC50) is 0.794 µM (active).

For `CC[C@@H](CS(=O)(=O)O)[N+](=O)[O-]`, the activity, negative = inhibition was 45% [at 11.4 µM].

With `C[C@@H](CCC(=O)O)C(=O)O`, the activity, negative = inhibition is 30.5% [at 11.4 µM].

`O=C(CNC(=O)Cc1ccccc1)NCC(=O)OCc1ccccc1` (PhAc-Gly-Gly-OBn): the AC50 entry was “inactive”.

Turning to `CN(C)CCCNc1ncnc2nc[nH]c12`, the activity, negative = inhibition was 19.7% [at 11.4 µM].

In the case of `COc1ccc(C2Nc3ccccc3C(=O)N2Cc2ccco2)cc1COc1ccc([N+](=O)[O-])cc1` (stereo not given), the AC50 was 2.51 µM (active).

On to `Cc1ccccc1-n1nc2c(c1NC(=O)c1c(-c3ccccc3Cl)noc1C)CSC2`, for which the AC50 is 11.2 µM (active).

Consider `Cc1cc(Cl)nc(NC(=O)CSc2ccc(Cl)cc2)n1`, for which the activity, negative = inhibition is 34.4% [at 11.4 µM].

`COc1ccc(-n2c(-c3cnccn3)n[nH]c2=S)cc1`: the AC50 entry was “inactive”.

As for `C=C(CC)C(=O)c1ccc(OCC(=O)O)c(Cl)c1Cl`, the activity, negative = inhibition was -9.62% [at 25.6 µM].

As for `CCc1nnc(SCc2ccc(OC(C)C)cc2)n1N`, the concentration at half-maximal activity (AC50) was 10 µM (active).

On to `COc1ccc(O[C@H]2C=C[C@@H](c3ccccc3)O[C@H]2COC(=O)CC/C(C)=N\O[C@@H](C)c2cn([C@H](CO)Cc3ccccc3)nn2)cc1`, for which the AC50 is 63.1 nM (active) and 631 nM (active).

`COc1ccc(C2C(C#N)=C(N)Oc3n[nH]c(C)c32)cc1CN1CCN(c2ccc(F)cc2)CC1` (stereo not given): the half-maximal activity concentration (AC50) is 5.01 µM (active).

Consider `CNC(=O)[C@@H]1O[C@@H](n2cnc3c(NCc4ccc(N)cc4)ncnc32)[C@@H](O)[C@H]1O`, for which the AC50 entry is “inactive”.

As for `Clc1ccc(-n2nnnc2CN2CCOCC2)cc1`, the AC50 was 11.2 µM (active).

As for `CCOc1ccc(CCNC(=O)C2CCN(S(=O)(=O)CC)CC2)cc1OCC`, the AC50 entry is “inactive”.

Consider `Cc1cccc(Oc2ncc(-c3ccc(Cl)cc3)cn2)c1C`, for which the concentration at half-maximal activity (AC50) was 14.1 µM (active).

Take `C[C@H](C(=O)O)c1cccc(Oc2ccccc2)c1`: the AC50 result was “inactive”.

For the compound `CC(C)NC[C@H](O)c1ccc(NS(C)(=O)=O)cc1`, the AC50 entry is “inactive”.

For `CC(C)=NO[C@@H](C)c1cn([C@H](CO)Cc2ccccc2)nn1`, the activity, negative = inhibition was -12.3% [at 11.4 µM] and -23.6% [at 11.4 µM].

Regarding `C[N+](C)([O-])CCC=C1c2ccccc2CCc2ccccc21`, the AC50 is 0.398 µM (active).

Consider `COc1ccc(O[C@H]2C=C[C@@H](c3ccccc3)O[C@H]2COC(=O)CC/C(C)=N\O[C@@H](C)c2cn([C@H]3COC[C@H]3O)nn2)cc1`, for which the AC50 is 2.51 µM (active).

For `NS(=O)(=O)c1cc2c(cc1Cl)N[C@@H](CC1CCCC1)NS2(=O)=O`, the AC50 entry was “inactive”.

For the compound `Cc1ccc(-c2c3c(nc4sc(C(N)=O)c(N)c24)CCC3)cc1`, the AC50 was 14.1 µM (active).

Consider `C[C@@H]1CCCC(CC(=O)O)(CC(=O)O)C1`, for which the activity, negative = inhibition is 9.85% [at 11.4 µM].

In the case of `CCOc1ccccc1CNCCN1CCOCC1`, the AC50 result is “inactive”.

With `O=C(CCN1CCCCC1)c1csc2ccccc12`, the activity, negative = inhibition is -22.7% [at 11.4 µM].

Turning to `COc1ccc2c(c1OC)C(=O)O[C@@H]2[C@H]1c2c(cc3c(c2OC)OCO3)CCN1C`, the AC50 is 0.158 µM (active).

Consider `Cc1nc2ncnn2c(C)c1CCC(=O)NCCC1=CCCCC1`, for which the AC50 result is “inactive”.

In the case of `Cc1cc(C)c(NC(=O)C(C)Sc2nnc(-c3ccco3)n2-c2ccccc2)c(C)c1` (stereo not given), the half-maximal activity concentration (AC50) was 1.78 µM (active).

Consider `O=C(Nc1ccc(Cl)cc1)OCCn1nnnc1C(c1ccccc1Cl)N1CCOCC1` (stereo not given), for which the concentration at half-maximal activity (AC50) was 3.98 µM (active).

With `COc1ccccc1-c1cncnc1NCc1cccs1`, the AC50 was 2 µM (active).

Take `N[C@H](C(=O)O)[C@H](O)C(=O)O`: the AC50 result is “inactive”.

In the case of `Cc1nc(NC(=O)c2ccccc2)sc1-c1csc(Nc2ccc(Cl)cc2Cl)n1`, the half-maximal activity concentration (AC50) was 0.355 µM (active).

In the case of `COc1ccc(-c2n[nH]c(C)c2-c2ccc(Cl)cc2)c(O)c1`, the concentration at half-maximal activity (AC50) was 2.51 µM (active).

Turning to `Oc1cc(O)c2c(c1)O[C@H](c1ccc(O)c(O)c1)[C@H](O)C2`, the AC50 entry was “inactive”.

Regarding `CN(C)c1ccc(/C=N\NC(=O)c2cnc3ccccc3c2)cc1`, the activity, negative = inhibition is 21.3% [at 11.4 µM].

Consider `COCC(=O)N1CCC[C@@]2(CCN(Cc3ccc(C#N)cc3)C2)C1`, for which the AC50 result was “inactive”.

Turning to `CCCC(O)(CCC)C(=O)NN1CCCCC1`, the AC50 result was “inactive”.

As for `CN(CC(=O)Nc1ccc(F)c(F)c1)S(=O)(=O)c1cccc2nsnc12`, the half-maximal activity concentration (AC50) was 3.55 µM (active).

For `COc1ccc2c3c([nH]c2c1)[C@H]1C[C@@H]2[C@@H](C[C@@H](O)[C@H](OC)[C@H]2C(=O)O)CN1CC3`, the activity, negative = inhibition was 19% [at 11.4 µM].

In the case of `Cc1ccccc1C1C(C#N)=C2N=C(N)c3c(sc4c3CCCCC4)N2C2=C1C(=O)CC(C)(C)C2` (stereo not given), the half-maximal activity concentration (AC50) was 6.31 µM (active).

Consider `C=C[C@H](N)CCC(=O)O`, for which the AC50 result is “inactive”.

Take `c1c[nH]c(CN2CCN(Cc3ncc[nH]3)CC2)n1`: the activity, negative = inhibition was -25.8% [at 11.4 µM].

As to `COC(=O)N1CCC2(CC1)CCN(C(c1ccccc1)c1ccccc1)CC2`, the AC50 result was “inactive”.

On to `O=C(C1CCN(S(=O)(=O)c2cccc3nsnc23)CC1)N1CCCc2ccccc21`, for which the AC50 was 2 µM (active).

For the compound `O=c1nc2ccccc2c2n1CC(CN1CCN(c3cccc(Cl)c3)CC1)N2` (stereo not given), the AC50 entry was “inactive”.

With `O=C(Cn1c(C(F)(F)F)nc2ccccc21)c1ccccc1`, the half-maximal activity concentration (AC50) is 3.98 µM (active).

Regarding `O=C(O)c1cscc1Cc1cccs1`, the activity, negative = inhibition was -1.48% [at 11.4 µM].

Regarding `CCCNC(=O)OC[C@@H]1O[C@H](CCO/N=C(\C)CCN2CCc3nc(CC)c(CC)cc3C2)C=C[C@@H]1Oc1ccc(OC)cc1`, the activity, negative = inhibition is -24.5% [at 11.4 µM].

As to `Cc1cc(NC(=O)CSc2ccc3nnc(-c4ccc(F)cc4)n3n2)no1`, the AC50 entry is “inactive”.

On to `COC(=O)[C@@]1(Cc2ccccc2)[C@H]2c3cc(C(=O)N4CCCC4)n(Cc4ccc(C)o4)c3C[C@H]2CN1C(=O)c1ccccc1`, for which the concentration at half-maximal activity (AC50) is 2.51 µM (active).

As for `O=C(O)/C=C\C(=O)Nc1ccc2c(c1)C(=O)c1cc(F)ccc1-2`, the activity, negative = inhibition is 28.8% [at 11.4 µM].

In the case of `O=c1c(-c2ccc(F)cc2)nc2cnc(N3CCNCC3)nc2n1Cc1cccs1`, the half-maximal activity concentration (AC50) is 15.8 µM (active).

Regarding `COCCNc1ncnc2ccc(-c3c(C)noc3C)cc12`, the concentration at half-maximal activity (AC50) was 10 µM (active).

For `CCn1c(SCc2ccc(Cl)cc2Cl)nc2nc3c(cc2c1=O)CCCC3`, the AC50 was 3.98 µM (active).

For `CCC1(C)Cc2c(sc3nnn(CC(=O)Nc4cccc5ccccc45)c(=O)c23)CO1` (stereo not given), the concentration at half-maximal activity (AC50) was 15.8 µM (active).

Turning to `Fc1ccc2nc(Nc3nc4c(s3)CCCC4)sc2c1`, the AC50 is 17.8 µM (active).

Regarding `C#C[C@@]1(O)CC[C@@H]2[C@@H]3CCC4=CC(=O)CC[C@@H]4[C@H]3CC[C@]21C`, the AC50 is 5.01 µM (active).

With `CC1CC(C)CN(C(=O)CSc2nnc(CSc3ncccn3)n2C)C1` (stereo not given), the AC50 is 14.1 µM (active).

As to `COC(=O)c1cc2c(ccn2-c2ccc(F)cc2)n1C(C)C`, the half-maximal activity concentration (AC50) is 2 µM (active).

With `CO[C@@H]1COC(=O)CC=C[C@@H](C)[C@@H]2C=C[C@H](O)[C@@H](COC(=O)[C@H](C)NC(=O)CC=C[C@H]1C)O2`, the activity, negative = inhibition was -12.2% [at 11.4 µM].

Consider `CN(C)CC/C=C1\c2ccccc2COc2ccccc21`, for which the AC50 entry was “inactive”.

With `Cc1ccc(-c2noc(CN3CCN(C(c4ccccc4)c4ccccc4)CC3)n2)cc1`, the half-maximal activity concentration (AC50) was 17.8 µM (active).

Take `Cc1cccc(NC(=O)CSc2nc(-c3ccccc3)c(C#N)c(=O)[nH]2)c1C`: the half-maximal activity concentration (AC50) was 14.1 µM (active).

On to `O=C(Cn1c(C(F)(F)F)nc2ccccc21)c1ccc(F)cc1`, for which the AC50 was 1.58 µM (active).

Consider `COc1cc(NC(=O)c2ccccc2Cl)ccc1NC(=O)c1ccco1`, for which the AC50 is 8.91 µM (active).

Turning to `CCCn1nnnc1NC(=O)COc1ccc(Cl)cc1C`, the AC50 was 7.94 µM (active).

Regarding `OC(CNCc1ccc(F)cc1)(c1ccc(F)cc1)c1ccc(F)cc1`, the concentration at half-maximal activity (AC50) was 7.94 µM (active).

As to `COCCNC(=O)Cn1cnc2ccc(S(=O)(=O)N3CCC(C)CC3)cc2c1=O`, the AC50 entry is “inactive”.
